Assay results reported in PubChem BioAssay (NCATS).
Inconclusive results are not listed. Active and inactive are the calls of the source. Calls follow the shape of the dose curve; as a rule, active = well fitted inhibition curve with a large enough effect; inconclusive = small, poorly fitted or top-dose-only effect; inactive = flat fitted curve, though single readings scatter. Where a SMILES comes first, the peptide text is derived from it. [ ]: non-standard residue; d: D form. ξ: configuration not given here. ξLac(3-iPr) = CC(C)CC(O)C(=O)O; NMeV = CN[CH](C(=O)O)C(C)C; βAla = NCCC(=O)O

The compounds below were run on NIH3T3 (assay: Cytotoxic Profiling of Annotated Libraries Using Quantitative High-Throughput Screening (AID 1296008; also: nearly all actives have a fitted effect of over 60% in size)). Details: Five cell lines viability, CellTiter-Glo ATP luminescence, 48-72 h; max response: hits give low values.
Summary of the method: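 Cells exposed to compounds for 48 or 72 hr at 37 degrees Celsius. Viability read as ATP-coupled luminescence with CellTiter-Glo after 10 min at room temperature.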
% is scaled to controls: 0 for no effect and ±100 for the full control effect; potency is read from the fitted curve at half-maximal effect.

SMILES | Potency | max response | outcome
CC(=O)NCC(=O)N1C2CCC1c1cc(Nc3ncc(C(F)(F)F)c(NC4CCC4)n3)ccc12 (centres undefined) | 1.3 µM (active) | – | –
Cn1c(=O)cc(N2CCCC(N)C2)n(Cc2cc(F)ccc2C#N)c1=O (centres undefined) | – | -2.76% (inactive) | –
NC(=O)[C@H](O[C@@H]1O[C@H](CO)[C@@H](O)[C@H](O)[C@H]1O)c1ccccc1 | – | 4.94% (inactive) | –
Nc1nccn2c(C3CCC(C(=O)O)CC3)nc(-c3cc4cccc(Cl)c4[nH]3)c12 (centres undefined) | 7.31 µM (active) | – | –
CNC(=O)c1cccc(-c2ccc3c(N4CCOC[C@@H]4C)nc(N4CCOC[C@@H]4C)nc3n2)c1 | 1.3 µM (active) | – | –
O=C(O)/C=C/c1ccc(O)c(O[C@@H]2O[C@H](CO)[C@@H](O)[C@H](O)[C@H]2O)c1 | – | 4.37% (inactive) | –
FC(F)(F)c1ccc(Nc2nc(-c3c(C(F)(F)F)nc4ccccn34)cs2)cc1 | 1.3 µM (active) | – | –
O=C(O)/C=C/c1ccc(-c2ccc(O)c(C34CC5CC(CC(C5)C3)C4)c2)cc1 | 0.92 µM (active) | – | –
CO[C@@H](C)Cn1c(=O)n(C)c2cnc3ccc(-c4cncc(C(C)(C)O)c4)cc3c21 | 0.326 µM (active) | – | –
CCO[C@@H]1OC(=O)C[C@@H]1NC(=O)[C@@H]1CCCN1C(=O)[C@@H](NC(=O)c1ccc(N)c(Cl)c1)C(C)(C)C | – | -4.45% (inactive) | –
CC(=O)C1=C(C)N(c2cccc(C(F)(F)F)c2)C(=O)N[C@H]1c1ccc(C#N)nc1 | – | -21.8% (inactive) | –
C=CC1C(OC2OC(CO)C(O)C(O)C2O)OC=C(C(=O)OC)C1CC1CC(=O)CC(CCc2ccc(O)cc2)O1 (centres undefined) | – | -7.36% (inactive) | –
CC(C)C(CO)Nc1nc(Nc2ccc(C(=O)O)c(Cl)c2)c2ncn(C(C)C)c2n1 (centres undefined) | – | -3.63% (inactive) | –
C#CC[C@H](c1nc2cc(Cl)ccc2c(=O)n1Nc1ccccc1)N(CCCN)C(=O)c1cccc(Cl)c1F | 10.3 µM (active) | – | –
CN(C)c1nc(NC2CCC(NCCc3ccc(Br)cc3OC(F)(F)F)CC2)nc2ccccc12 (centres undefined) | 4.11 µM (active) | – | –
C/C=C/C=C/C=C/C(=O)OC1C=C(C=O)C(O)(C(=O)O)C2(C)CCCC(C)(C)C12 (centres undefined) | – | 3.49% (inactive) | –
COc1cc(O)c2c(c1)C1=CC(O)C(O)CC1(C)OC2=O (centres undefined) | – | -6.33% (inactive) | –
CN(C)CCCCC(=O)Nc1ccc(NC(=S)NC(=O)c2ccc(C(C)(C)C)cc2)cc1 | 7.31 µM (active) | – | –
CC1C(=O)CC2C3CCC(C(=O)O)C12CC3(C)CO (centres undefined) | – | -4.76% (inactive) | –
C[C@@H]1O[C@@H](O[C@H]2[C@H](O[C@H]3CC[C@@]4(C)C(CC[C@]5(C)C4CC=C4[C@@H]6CC(C)(C)CC[C@]6(C(=O)O[C@@H]6OC[C@H](O)[C@H](O)[C@H]6O[C@@H]6O[C@@H](C)[C@H](O[C@@H]7O[C@H](CO)[C@@H](O)[C@H](O)[C@H]7O)[C@H](O)[C@H]6O)[C@H](O)C[C@]45C)C3(C)C)O[C@H](CO)[C@@H](O[C@@H]3OC[C@@H](O)[C@H](O)[C@H]3O)[C@@H]2O)[C@H](O)[C@H](O)[C@H]1O (some centres undefined) | – | -3.79% (inactive) | –

SMILES | Potency | max response | outcome
CC(C)CC1OC(=O)C2CCCN2C(=O)CCNC(=O)C(Cc2ccccc2)NC(=O)C(C(C)C)N(C)C(=O)C(C(C)C)N(C)C1=O (centres undefined) (cyclo([ξLac(3-iPr)][NMeV][NMeV]F[βAla]P); configuration not given here) | – | 0.588% (inactive) | –
O=C(c1cc2c(cc1F)OC(c1ccc(F)cc1)(c1ccc(Cl)cc1Cl)O2)N1CCOCC1 (centres undefined) | – | -3.07% (inactive) | –
CC[C@@](C)(Nc1ccnc(-c2c[nH]c3ncccc23)n1)C(=O)NCC(F)(F)F | 14.6 µM (active) | – | –
C[C@@H]1CN(Cc2ccccc2)C[C@H]1c1nc2c(cnn2C2CCOCC2)c(=O)[nH]1 | – | -13.9% (inactive) | –
Nc1nc2c(c(=O)[nH]1)C[C@@H](CCc1ccc(C(=O)N[C@@H](CCC(=O)O)C(=O)O)cc1)CN2 | 0.103 µM (active) | – | –
CC1=C(C(=O)O[C@@H]2O[C@H](COC3OCC(O)C(O)C3O)[C@@H](O)[C@H](O)[C@H]2O)C(C)(C)CCC1 (some centres undefined) | – | -7.14% (inactive) | –
NC(=O)c1cccc2cn(-c3ccc(C4CCCNC4)cc3)nc12 (centres undefined) | – | -14% (inactive) | –
C=C1C(=O)O[C@@H]2C/C(C)=C\C(=O)/C=C(\C)[C@@H](OC(=O)/C(C)=C\C)[C@H](O)[C@@H]12 | 10.1 µM (active) | – | –
Cc1c2cc(c(C(=O)O)c1C)OC1OC(C(O)C(O)C1O)C(O)C(O)C1OC(O2)C(O)C(O)C1O (centres undefined) | – | – | inactive
CN1CCN(Cc2ccc(-c3cnc4[nH]cc(-c5ccc6[nH]ccc6c5)c4c3)cc2)CC1 | 14.6 µM (active) | – | –
Cc1cc(Nc2cc(N3CCN(C)CC3)nc(/C=C/c3ccccc3)n2)n[nH]1 | 2.31 µM (active) | – | –
CCOCCn1nc(CC)c2nc(N3CCC(C(=O)O)CC3)nc(Nc3cc(C)ccn3)c21 | – | 3.17% (inactive) | –
CC(Oc1cc(-n2cnc3ccc(CN4CCN(C)CC4)cc32)sc1C(N)=O)c1ccccc1C(F)(F)F (centres undefined) | 8.2 µM (active) | – | –
C[C@H]1C(=O)N2c3ccccc3[C@@]3(O)C[C@@H]4C(=O)N[C@](C)(c5nc6ccccc6c(=O)n54)N1[C@@H]23 | – | -0.721% (inactive) | –
CC1(O)CC(O)C2(O)C=COC(O[C@@H]3O[C@H](CO)[C@@H](O)[C@H](O)[C@H]3O)C12 (some centres undefined) | – | -15.6% (inactive) | –
Cc1nc(Nc2n[nH]c3c2CN(C(=O)NC(CN(C)C)c2ccccc2)C3(C)C)c2sccc2n1 (centres undefined) | 8.2 µM (active) | – | –
CCN(CC)CCN(Cc1ccc(-c2ccc(C(F)(F)F)cc2)cc1)C(=O)Cn1c(SCc2ccc(F)cc2)nc(=O)c2c1CCC2 | 4.61 µM (active) | – | –
C[C@H](NC(c1cccc(C[P+](=O)O)c1)[C@H](C)O)c1ccc(Cl)c(Cl)c1 (some centres undefined) | – | 3.54% (inactive) | –
CC1(C)CC[C@]2(C(=O)O)CC[C@]3(C)C(=CCC4[C@@]5(C)CC[C@H](O[C@@H]6O[C@H](CO)[C@@H](O)[C@H](O)[C@H]6O[C@@H]6O[C@H](CO)[C@@H](O)[C@H](O)[C@H]6O)[C@@](C)(CO)C5CC[C@]43C)[C@@H]2C1 (some centres undefined) | – | – | inactive
